Test systems include NCI-H23 lung; NCI-H226 lung; NCI-H322M lung; HOP-62 NSCLC; NCI-H460 lung; HOP-92 NSCLC; NCI-H522 lung; A549/ATCC NSCLC; 786-0 renal; COLO 205 colon; DU-145 prostate; K-562 leukemia; MALME-3M melanoma; MDA-MB-231 breast; RXF 393 renal; SF-268 CNS; SF-295 CNS; UACC-257 melanoma; M14 melanoma; SF-539 CNS.
Common to all, as to assay: NCI-60 one-dose screen, 48 h (100 = growth as untreated, 0 = no growth, -100 = all killed)
Details in all cases: 10 µM unless noted

The record followed here is PubChem BioAssay (NCI).

SMILES strings stand for the structures. About 83,000 compounds went through this panel and 20% of them were active in at least one assay; those are over-represented in the sample as a whole.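 Cell lines were cultured in 96-well plates, exposed to a single compound concentration, and assessed for percent growth 48 hours later.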 Unmarked numbers belong to inactive results. The source made the active and inactive calls. How the source made its calls: active means growth percent below 10; inactive means the rest.

With `C=C1CC[C@@H]2[C@](C)(COC(C)=O)[C@H](OC(C)=O)CC[C@@]2(C)[C@@H]1CC(Nc1ccc(S(=O)(=O)Nc2nc(C)cc(C)n2)cc1)C1=CCOC1=O` (some centres undefined), the growth with NCI-H23 lung was 84.3%; in the test on NCI-H226 lung it was 86.7%; with NCI-H322M lung, 97.2%; in the test with HOP-62 NSCLC it was 103%; with NCI-H460 lung it was 90.3%; in the test on HOP-92 NSCLC, 90.1%. In addition, the growth is 22% in the test on NCI-H522 lung; 65.3% with A549/ATCC NSCLC; 103% with 786-0 renal; 77% in the test with COLO 205 colon; 82.3% in the test on DU-145 prostate; 19.1% with K-562 leukemia. Also, the growth in the test on MALME-3M melanoma is 96.3%; in the test with MDA-MB-231 breast, 107%; in the test on RXF 393 renal, 85.1%; in the test with SF-268 CNS, 93.3%; in the test with SF-295 CNS, 97%; in the test with UACC-257 melanoma it was 67.9%. The growth with M14 melanoma is 63.8%.

For `COc1ccc(C(=O)c2sc3nc4c(cc3c2N)CCCC4)cc1OC`, the growth was 39.3% in the test with NCI-H23 lung; 37.1% in the test with NCI-H226 lung; 86.8% in the test with NCI-H322M lung; 38.5% in the test on HOP-62 NSCLC; 13% in the test on NCI-H460 lung; 67.3% with HOP-92 NSCLC. The growth in the test with NCI-H522 lung was 12.6%; with A549/ATCC NSCLC it was 41.4%; in the test with 786-0 renal, 66.1%; with COLO 205 colon, 16.5%; in the test on DU-145 prostate, 62%; with K-562 leukemia, 10.9%. The growth is 63% with MALME-3M melanoma; 46.3% in the test on MDA-MB-231 breast; 31.6% in the test with RXF 393 renal; 63.9% in the test on SF-268 CNS; 28.6% in the test with SF-295 CNS; 79.6% in the test with UACC-257 melanoma. In addition, the growth in the test on M14 melanoma is 27.7%.

Take `CCCCNC(=O)NS(=O)(=O)c1ccc(N2N=C(c3cc(C)ccc3C)CC2c2cc(OC)c(OC)c(OC)c2)cc1` (centres undefined): the growth was -26.1% (active) in the test on NCI-H23 lung; 75.2% in the test on NCI-H226 lung; 66.7% in the test with NCI-H322M lung; 53.8% in the test with HOP-62 NSCLC; 57.5% with NCI-H460 lung; 62.4% with HOP-92 NSCLC. The growth with NCI-H522 lung was 53.7%; in the test on A549/ATCC NSCLC it was 32.6%; with 786-0 renal, 47.9%; with COLO 205 colon, 44.7%; in the test with DU-145 prostate, 88.9%; with K-562 leukemia, 36.1%. Besides, the growth in the test with MALME-3M melanoma is 25.3%; in the test on MDA-MB-231 breast it was 79.4%; in the test with RXF 393 renal, 44.7%; in the test on SF-268 CNS it was 66%; with SF-295 CNS, 8.51% (active); in the test with UACC-257 melanoma, 59.3%. Also, in the test on M14 melanoma, the growth was 8.53% (active).

With `O=C(O)c1c([N+](=O)[O-])cnc2ccccc12`, the growth with NCI-H23 lung is 91.5%; in the test on NCI-H226 lung, 91.8%; in the test on NCI-H322M lung, 96.6%; with HOP-62 NSCLC it was 90.6%; in the test on NCI-H460 lung, 106%; with HOP-92 NSCLC it was 131%. In addition, the growth in the test with NCI-H522 lung was 100%; in the test on A549/ATCC NSCLC, 102%; in the test on 786-0 renal, 105%; in the test with COLO 205 colon, 121%; in the test on DU-145 prostate, 116%; in the test on K-562 leukemia, 112%. In addition, the growth with MALME-3M melanoma is 88.4%; with MDA-MB-231 breast, 107%; in the test with RXF 393 renal it was 110%; in the test on SF-268 CNS, 104%; in the test with SF-295 CNS, 102%; with UACC-257 melanoma, 97.1%. In the test with M14 melanoma, the growth was 93.5%.

Consider `CCCCCN(CCCCC)CCC[C@@H](C)[C@H]1CC[C@H]2[C@@H]3[C@H](OCCCN)C[C@@H]4C[C@H](OCCCN)CC[C@]4(C)[C@H]3C[C@H](OCCCN)[C@]12C`, for which the growth in the test on NCI-H23 lung is 49.2%; with NCI-H226 lung, 75.2%; with NCI-H322M lung, 24.6%; in the test with HOP-62 NSCLC, 48.3%; with NCI-H460 lung it was 45.2%; with HOP-92 NSCLC, 50%. Also, the growth in the test with NCI-H522 lung is 28.8%; in the test with A549/ATCC NSCLC, 55.2%; with 786-0 renal it was 61.1%; in the test with COLO 205 colon, 52.1%; in the test on DU-145 prostate, 76.5%; in the test on K-562 leukemia, -19.4% (active). In addition, the growth is 62.2% in the test with MALME-3M melanoma; 37% in the test on MDA-MB-231 breast; 87.1% in the test with RXF 393 renal; 87.5% in the test with SF-268 CNS; -21.9% (active) with SF-539 CNS; 42.8% with M14 melanoma.

Take `CCC(C)[C@@H]1NC(=O)[C@@H]2CCCN2C(=O)[C@H](Cc2ccccc2)NC(=O)[C@@H]2CCCN2C(=O)[C@H](Cc2ccccc2)NC(=O)[C@@H]2CCCN2C(=O)[C@H](Cc2ccccc2)NC1=O` (some centres undefined): the growth with NCI-H23 lung was 113%; with NCI-H226 lung it was 109%; in the test on NCI-H322M lung, 127%; with HOP-62 NSCLC, 103%; in the test with NCI-H460 lung, 104%; with HOP-92 NSCLC it was 95.3%. Besides, the growth with NCI-H522 lung is 96.3%; in the test with A549/ATCC NSCLC, 101%; in the test with 786-0 renal, 109%; in the test with COLO 205 colon it was 108%; with DU-145 prostate it was 118%; in the test with K-562 leukemia it was 91.5%. Further, the growth was 126% in the test on MALME-3M melanoma; 104% in the test on MDA-MB-231 breast; 111% with RXF 393 renal; 119% in the test on SF-268 CNS; 109% with SF-539 CNS; 105% with M14 melanoma.

Take `CCCCCCCCOC(=O)CC[C@@H](C)[C@H]1CC[C@H]2[C@@H]3[C@H](OC(=O)CCN)C[C@@H]4C[C@H](OC(=O)CCN)CC[C@]4(C)[C@H]3C[C@H](OC(=O)CCN)[C@]12C`: the growth in the test on NCI-H23 lung was 90.3%; with NCI-H226 lung, 89.8%; in the test with NCI-H322M lung it was 71.4%; in the test on HOP-62 NSCLC, 37.7%; with NCI-H460 lung, 73.7%; with HOP-92 NSCLC, 40.7%. The growth with NCI-H522 lung is 10.8%; in the test with A549/ATCC NSCLC it was 81.3%; in the test with 786-0 renal, 99.1%; in the test with COLO 205 colon it was 66.4%; with DU-145 prostate, 74.4%; in the test with K-562 leukemia, -74.5% (active). In addition, the growth with MALME-3M melanoma is 67.8%; in the test with MDA-MB-231 breast, 69.3%; in the test with RXF 393 renal it was 109%; in the test on SF-268 CNS, 69.7%; with SF-539 CNS, 56.3%; with M14 melanoma, 84.4%.

In the case of `O=C(CCCCN1CCOCC1)Nc1ccc(Cn2nnc3c2C(=O)c2nnn(Cc4ccc(NC(=O)CCCCN5CCOCC5)cc4)c2C3=O)cc1`, the growth with NCI-H23 lung is -18% (active); in the test with NCI-H226 lung, -52.2% (active); with NCI-H322M lung, -89.3% (active); in the test with HOP-62 NSCLC, -59.1% (active); in the test with NCI-H460 lung, -39.8% (active); in the test with HOP-92 NSCLC, -40.3% (active). Also, the growth in the test on NCI-H522 lung is -68.3% (active); in the test on A549/ATCC NSCLC, -68.3% (active); with 786-0 renal, -50.5% (active); with COLO 205 colon, -78.8% (active); in the test with DU-145 prostate, -88.6% (active); in the test with K-562 leukemia it was 6.24% (active). Further, the growth is -86% (active) in the test with MALME-3M melanoma; -1.55% (active) in the test on MDA-MB-231 breast; -67.4% (active) in the test on RXF 393 renal; -35.5% (active) in the test on SF-268 CNS; -87.7% (active) in the test on SF-295 CNS; -77.2% (active) in the test on UACC-257 melanoma. Besides, the growth in the test with M14 melanoma is -90.3% (active).
